± gives the standard deviation of the averaged measurements.
Test system: NanoLuc luciferase (NLuc)
Assay: residual bioluminescent signal relative to negative (DMSO) control; higher = less interference (more residual luciferase signal)
Protocol: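 Purified luciferase (FLuc 10 nM + 10 uM D-luciferin; NLuc 10 pM + 10 uM furimazine; RLuc 50 pM + 2 uM coelenterazine) in 384-well plates; metal salt pre-incubated with enzyme 10 min at RT, substrate added and luminescence read after 10 min. Signal normalised to plate DMSO negative control (% N_VALUE = x/mean neg *100); triplicate wells at 0.01, 1 and 5 mM salt.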

[1] = metal salt concentration 0.01 mM, HEPES conditions (100 mM HEPES, 0.1% BSA, pH 7.5)
[2] = metal salt concentration 0.01 mM, screening conditions (PBS, 0.1% BSA, pH 7.4)
[3] = metal salt concentration 1 mM, HEPES conditions (100 mM HEPES, 0.1% BSA, pH 7.5)
[4] = metal salt concentration 1 mM, screening conditions (PBS, 0.1% BSA, pH 7.4)
[5] = metal salt concentration 5 mM, HEPES conditions (100 mM HEPES, 0.1% BSA, pH 7.5)
[6] = metal salt concentration 5 mM, screening conditions (PBS, 0.1% BSA, pH 7.4)

Structure (SMILES) | residual bioluminescent signal [1] [%] | residual bioluminescent signal [2] [%] | residual bioluminescent signal [3] [%] | residual bioluminescent signal [4] [%] | residual bioluminescent signal [5] [%] | residual bioluminescent signal [6] [%]
O=[N+]([O-])[O-].O=[N+]([O-])[O-].[Pb+2] [lead(II) nitrate] | 94 ± 3.2 | 93.8 ± 2.2 | 26.7 ± 2.9 | 88.2 ± 4.3 | 7.56 ± 0.53 | 44.2 ± 9
O=[N+]([O-])[O-].O=[N+]([O-])[O-].[Zn+2] [zinc nitrate] | 93.6 ± 0.95 | 93 ± 6.4 | 30.5 ± 4.9 | 32.8 ± 4.5 | 16.1 ± 1.8 | 9.03 ± 2.6
O=[N+]([O-])[O-].O=[N+]([O-])[O-].O=[N+]([O-])[O-].[Ga+3] [gallium(III) nitrate] | 96.1 ± 2.9 | 99.5 ± 2.3 | 70.9 ± 6.9 | 83 ± 7.1 | 8.8 ± 1.5 | 0.649 ± 0.57
O=[N+]([O-])[O-].O=[N+]([O-])[O-].[Ca+2] [calcium nitrate] | 97.1 ± 2.3 | 96.46 ± 0.94 | 102 ± 5.5 | 97.6 ± 4.1 | 109 ± 3.1 | 92.6 ± 4.6
[Cl][Sn][Cl] [tin(II) chloride] | 95.8 ± 2.9 | 97 ± 5.1 | 90.1 ± 5 | 84.2 ± 6.6 | 87.3 ± 5 | 0.413 ± 0.39
O=[N+]([O-])[O-].[Li+] [lithium nitrate] | 93.22 ± 0.49 | 96.7 ± 1 | 97 ± 3.4 | 95.4 ± 4.8 | 102 ± 3.7 | 97.1 ± 3.3
O=[N+]([O-])[O-].O=[N+]([O-])[O-].[Ni+2] [nickel(II) nitrate] | 89 ± 2 | 94.5 ± 3.8 | 87.6 ± 4.2 | 91.4 ± 1.8 | 89.9 ± 2.2 | 78.1 ± 3.4
